According to PubChem BioAssay (NCATS):
Records with an inconclusive call do not appear. Where a call stands in place of a potency, no number is given. A number with no mark means an inactive call. Active and inactive are the calls of the source. Calls come from the whole dose curve; as a rule, active = well fitted inhibition curve with a large enough effect; inconclusive = small, poorly fitted or top-dose-only effect; inactive = no such curve, though single readings can be large or run the other way.

Target: Retinaldehyde dehydrogenase 3 (Homo sapiens) (UniProt P47895)
Assay: qHTS for Inhibitors of the Aldehyde Dehydrogenase Family (ALDH1A3) Primary screen (AID 2061315)
Details: ALDH inhibition qHTS; series mostly up to 56 µM

SMILES | Potency | activity change, negative = inhibition
NC(=O)C1CCN(c2nc(-c3ccc4c(c3)OCCCO4)cs2)CC1 | inactive | –
Cc1ccc(NS(=O)(=O)c2cc3c(cc2NCC(C)(C)O)NC(=O)CC3)cc1C | inactive | –
COc1cccc(C)c1NC(=O)C(OC(=O)CNC(=O)c1ccccc1)c1ccccc1 (stereo not given) | inactive | –
O=C(CNC(=O)c1cccc(Cl)c1)OC(C(=O)Nc1cc(C(F)(F)F)ccc1Cl)c1ccccc1 (stereo not given) | inactive | –
O=C(Nc1nnc(-c2ccncc2)s1)Nc1cccc2ccccc12 | inactive | –
O=C(OCC#CCSc1nnc(-c2ccc(F)cc2)o1)c1ccc(F)cc1 | inactive | –
Cc1cc(N[S+](=O)([O-])c2ccc(NC(=O)Cc3ccc(Cl)c([N+](=O)[O-])c3)cc2)no1 | inactive | –
N#Cc1cc(NC(=O)Nc2nnc(-c3ccncc3)s2)ccc1-c1ccc[nH]1 | inactive | –
C[C@@H]1CN(c2c(F)c(F)c3c(=O)c(C(=O)O)cn(C4CC4)c3c2F)C[C@H](C)N1 | – | 1.69% [at 11.2 µM]
Cc1cc2c(s1)c1cnn(Cc3cc(Cl)ccc3F)c(=O)c1n2C | inactive | –
FC(F)(F)c1cccc(N2CCN(C(=S)Nc3ccncc3)CC2)c1 | inactive | –
O=C1CCCC2=C1C(c1[nH]ncc1Cl)NC(=NCc1cccs1)N2 (stereo not given) | inactive | –
CCN1CCCC1Cn1c(-c2ccccc2)nc2c(N(CCOC)CCOC)nc(C)nc21 (stereo not given) | inactive | –
Cc1cc2c(s1)c1cnn(Cc3cc(F)c(F)cc3F)c(=O)c1n2C | inactive | –
COc1cc(OC)cc(-c2nnc3n2N=C(c2cc(OC)ccc2OC)CS3)c1 | inactive | –
Cn1nnnc1Sc1ncnc2scc(-c3ccccc3Cl)c12 | inactive | –
Cc1ccc(S(=O)(=O)Nc2cnccc2C(=O)Nc2nc(-c3ccc(Cl)cc3)cs2)cc1 | inactive | –
NC(=O)c1cccc(-c2noc(-c3ccccc3C(F)(F)F)n2)c1 | inactive | –
COc1ccccc1OCCN1CC(COc2cccc3[nH]c4ccccc4c23)OCC1=O (stereo not given) | inactive | –
COC(=O)c1ccccc1NC(=O)c1ccc(F)cc1 | inactive | –

SMILES | Potency | activity change, negative = inhibition
Cc1ccc(S(=O)(=O)Nc2cnccc2C(=O)Nc2nc(-c3ccc(Cl)c(Cl)c3)cs2)cc1 | inactive | –
Cc1cccc(-n2cnc3cc(C(=O)N4CCCCCC4)ccc32)c1 | inactive | –
C=C1C(=O)O[C@H]2[C@H]1CC/C(C)=C/CC[C@@]1(C)O[C@@H]21 | inactive | –
O=C(Cn1cc(CNC(=O)c2ccccc2)nn1)Nc1cc(C(F)(F)F)ccc1Cl | inactive | –
Cc1ccnc(NC(=S)N2CCc3ccccc3C2)c1 | inactive | –
CCOC(=O)c1cccc(NS(=O)(=O)c2ccc(NC(=O)Cc3ccc(Cl)c(Cl)c3)cc2)c1 | inactive | –
COc1cccc(-c2ccc3ncnc(NCc4cccc(F)c4)c3c2)c1 | inactive | –
O=C(CCCc1ccccc1)NC(c1ccco1)c1cc(Cl)c2cccnc2c1O (stereo not given) | inactive | –
O=C(Cc1ccc(Cl)c(Cl)c1)Nc1ccc([S+](=O)([O-])Nc2cccc([N+](=O)[O-])c2)cc1 | inactive | –
N=c1c2c(ccn1-c1ccccc1)Oc1ccc3ccccc3c1C2c1ccccc1 (stereo not given) | inactive | –
COC(=O)c1nc(Nc2cc(F)cc(F)c2)nc(NC2CCCC2)n1 | inactive | –
O=C1NS(=O)(=O)C(c2ccccc2)C1c1ccccc1 (stereo not given) | inactive | –
O=C(/C=C/c1ccc(C(F)(F)F)cc1)Nc1cccc([S+](=O)([O-])Nc2ccccc2F)c1 | inactive | –
CCCCNc1nc(C)nc2c1nc(-c1ccccc1)n2CCN(C)C | inactive | –
COc1ccc(NS(=O)(=O)c2ccc(C)cc2)c(C(=O)Nc2nc(-c3ccccc3)cs2)c1 | inactive | –
Cc1sc(NC(=O)Cc2ccc3c(c2)OCO3)nc1-c1ccc2c(c1)CCN2C(=O)c1ccccc1C(F)(F)F | inactive | –
CC(=O)Nc1sc2c(c1-c1nc3ccccc3s1)CCNC2 | inactive | –
O=C(O)c1ccc(O)c2ncc(N3CCC(N4CCOCC4)C3)cc12 (stereo not given) | inactive | –
Cc1cc(NC(=S)N2CCN(c3cccc(C(F)(F)F)c3)CC2)nc2ccccc12 | inactive | –
O=C(O)C1C2C(=O)N(c3ccccc3)C[C@@]23C=C[C@@H]1O3 (stereo not given in full) | inactive | –
